The results in this text go back to PMC7862700, “An all-to-all approach to the identification of sequence-specific readers for epigenetic DNA modifications on cytosine”.

Experiment in all cases: DAPPL (digital affinity profiling via proximity ligation, sequencing); 10 mM Tris-HCl pH 7.5, 50 mM NaCl, 1 mM DTT, 4% glycerol, room temperature, 30 min; GST-TFs on glutathione beads, 16-mer random dsDNA library, 0.1% formaldehyde crosslink after washing; high values mean tight binding
For one experiment, the target named is T1, FLI1 (Homo sapiens, UniProt Q01543 1-452).
T1 sequence: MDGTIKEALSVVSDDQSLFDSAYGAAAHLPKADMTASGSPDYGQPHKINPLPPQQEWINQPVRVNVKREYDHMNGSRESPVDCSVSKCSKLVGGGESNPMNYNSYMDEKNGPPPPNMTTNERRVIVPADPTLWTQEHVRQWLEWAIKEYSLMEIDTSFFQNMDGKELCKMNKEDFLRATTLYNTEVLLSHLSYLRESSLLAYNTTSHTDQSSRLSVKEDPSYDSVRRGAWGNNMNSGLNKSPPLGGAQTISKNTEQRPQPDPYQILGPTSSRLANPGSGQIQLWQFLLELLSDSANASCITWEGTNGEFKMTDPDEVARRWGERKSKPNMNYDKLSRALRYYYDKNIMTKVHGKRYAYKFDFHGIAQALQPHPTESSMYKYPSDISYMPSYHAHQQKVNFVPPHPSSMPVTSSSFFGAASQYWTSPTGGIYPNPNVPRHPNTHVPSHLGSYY
Particulars: protein: recombinant; tags: N-terminal GST; dsDNA, one strand shown. The method in brief:
(§1)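 In yeast, human transcription factors were expressed with a GST fusion, then pulled down on glutathione beads and given DNA barcodes. Pooled with a tag-only sample, they were exposed to 200 nmole of a 16-mer random double-stranded DNA library (Tris/NaCl/DTT/glycerol buffer, room temperature, 30 min), washed, crosslinked with 0.1% formaldehyde, proximity-ligated using BsaI/T4 ligase for 1 h at 37 °C, PCR-amplified and read on an Illumina NextSeq500. Each hexamer's frequency of reads for a factor, divided by the matching frequency for the tag-only sample, gives the binding signal.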

The target in a further experiment is T2, ELK1 (Homo sapiens, UniProt P19419 1-428).
T2 sequence: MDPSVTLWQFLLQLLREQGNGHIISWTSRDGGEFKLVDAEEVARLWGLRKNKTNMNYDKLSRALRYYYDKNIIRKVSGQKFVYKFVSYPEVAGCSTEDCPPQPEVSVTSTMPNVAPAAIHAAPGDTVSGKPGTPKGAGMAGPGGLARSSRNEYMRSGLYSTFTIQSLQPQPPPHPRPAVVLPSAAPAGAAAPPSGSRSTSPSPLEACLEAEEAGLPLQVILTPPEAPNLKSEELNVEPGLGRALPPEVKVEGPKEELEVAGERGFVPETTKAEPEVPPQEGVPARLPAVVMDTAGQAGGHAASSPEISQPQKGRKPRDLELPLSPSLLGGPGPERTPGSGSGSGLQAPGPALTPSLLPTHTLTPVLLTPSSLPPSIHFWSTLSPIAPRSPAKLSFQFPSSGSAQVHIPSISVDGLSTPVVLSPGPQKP
The following applies: protein: recombinant; tags: N-terminal GST; dsDNA, one strand shown. The method in brief: as §1

Another experiment deals with T3, GABPA (Homo sapiens, UniProt Q06546 1-454).
T3 sequence: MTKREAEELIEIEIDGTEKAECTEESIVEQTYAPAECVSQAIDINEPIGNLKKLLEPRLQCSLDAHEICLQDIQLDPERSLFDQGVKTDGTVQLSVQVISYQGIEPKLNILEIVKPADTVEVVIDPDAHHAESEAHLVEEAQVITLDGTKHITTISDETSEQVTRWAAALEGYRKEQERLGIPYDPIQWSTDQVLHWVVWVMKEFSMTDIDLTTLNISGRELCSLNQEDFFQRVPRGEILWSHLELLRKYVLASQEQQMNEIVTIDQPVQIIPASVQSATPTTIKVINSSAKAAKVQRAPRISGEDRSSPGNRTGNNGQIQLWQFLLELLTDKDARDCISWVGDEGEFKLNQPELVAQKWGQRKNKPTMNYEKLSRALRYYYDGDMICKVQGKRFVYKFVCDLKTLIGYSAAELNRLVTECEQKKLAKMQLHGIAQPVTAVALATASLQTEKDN
The following applies: protein: recombinant; tags: N-terminal GST; dsDNA, one strand shown. The procedure, abridged:
as §1

The target of a further experiment is T4, ERG (Homo sapiens, UniProt P11308 1-479).
T4 sequence: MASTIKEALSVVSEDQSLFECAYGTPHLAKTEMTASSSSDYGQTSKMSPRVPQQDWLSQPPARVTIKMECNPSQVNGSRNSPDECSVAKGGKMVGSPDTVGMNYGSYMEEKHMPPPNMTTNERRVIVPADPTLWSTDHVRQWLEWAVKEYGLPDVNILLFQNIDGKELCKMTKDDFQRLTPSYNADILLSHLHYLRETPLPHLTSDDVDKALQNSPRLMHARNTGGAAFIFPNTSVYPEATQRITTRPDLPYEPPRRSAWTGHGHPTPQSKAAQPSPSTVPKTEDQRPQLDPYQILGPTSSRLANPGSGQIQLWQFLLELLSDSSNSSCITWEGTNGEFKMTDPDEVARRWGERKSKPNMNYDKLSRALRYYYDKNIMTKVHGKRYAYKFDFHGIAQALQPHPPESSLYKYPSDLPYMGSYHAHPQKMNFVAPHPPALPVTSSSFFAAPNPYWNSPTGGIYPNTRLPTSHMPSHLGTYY
Particulars: protein: recombinant; tags: N-terminal GST; dsDNA, one strand shown. The method in brief: as §1

Another experiment deals with ELF1 (Homo sapiens, UniProt P32519 1-619). The following applies: protein: recombinant; tags: N-terminal GST; dsDNA, one strand shown. The method in brief: as §1
Chain of ELF1 (P32519 whole entry): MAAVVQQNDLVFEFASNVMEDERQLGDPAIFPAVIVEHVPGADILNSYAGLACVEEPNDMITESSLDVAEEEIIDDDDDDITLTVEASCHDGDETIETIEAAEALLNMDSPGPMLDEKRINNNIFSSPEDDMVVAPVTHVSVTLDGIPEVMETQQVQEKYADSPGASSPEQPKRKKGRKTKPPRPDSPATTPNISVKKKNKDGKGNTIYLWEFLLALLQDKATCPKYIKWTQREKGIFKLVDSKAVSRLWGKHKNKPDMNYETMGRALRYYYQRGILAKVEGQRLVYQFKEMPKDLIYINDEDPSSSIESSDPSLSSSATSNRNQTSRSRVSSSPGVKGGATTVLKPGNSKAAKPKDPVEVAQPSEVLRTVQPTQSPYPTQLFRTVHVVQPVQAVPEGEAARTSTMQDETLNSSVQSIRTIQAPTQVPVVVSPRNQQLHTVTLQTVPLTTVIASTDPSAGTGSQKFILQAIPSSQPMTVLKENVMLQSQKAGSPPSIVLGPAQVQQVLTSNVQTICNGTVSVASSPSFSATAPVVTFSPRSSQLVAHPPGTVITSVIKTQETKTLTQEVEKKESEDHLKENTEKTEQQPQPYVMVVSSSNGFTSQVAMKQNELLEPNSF
The target in a further experiment is T5, EHF (Homo sapiens, UniProt Q9NZC4 1-300).
T5 sequence: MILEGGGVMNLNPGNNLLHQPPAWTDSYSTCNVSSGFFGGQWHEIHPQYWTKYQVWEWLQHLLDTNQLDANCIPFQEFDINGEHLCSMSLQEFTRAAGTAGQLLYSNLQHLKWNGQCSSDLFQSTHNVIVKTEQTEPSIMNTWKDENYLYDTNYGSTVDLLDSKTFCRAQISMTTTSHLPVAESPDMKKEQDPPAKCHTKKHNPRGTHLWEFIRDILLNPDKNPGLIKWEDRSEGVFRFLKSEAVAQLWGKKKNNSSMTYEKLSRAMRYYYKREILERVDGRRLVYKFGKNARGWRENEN
The following applies: protein: recombinant; tags: N-terminal GST; dsDNA, one strand shown. The method in brief: as §1

In the next experiment the target is SPI1 (Homo sapiens, UniProt P17947 1-270). Particulars: protein: recombinant; tags: N-terminal GST; dsDNA, one strand shown. The procedure, abridged: as §1
In the next experiment the target is SPIB (Homo sapiens, UniProt Q01892 1-262). Particulars: protein: recombinant; tags: N-terminal GST; dsDNA, one strand shown. The procedure, abridged: as §1
Chain of SPIB (Q01892 whole entry): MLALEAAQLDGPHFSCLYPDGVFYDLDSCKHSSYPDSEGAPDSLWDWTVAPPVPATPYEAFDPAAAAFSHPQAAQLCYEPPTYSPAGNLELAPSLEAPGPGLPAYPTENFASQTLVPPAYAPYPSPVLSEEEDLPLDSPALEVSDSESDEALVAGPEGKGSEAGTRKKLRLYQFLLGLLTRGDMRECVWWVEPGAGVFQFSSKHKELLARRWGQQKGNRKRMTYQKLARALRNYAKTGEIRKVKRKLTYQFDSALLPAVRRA
For the next experiment, the target named is T6, ELK3 (Homo sapiens, UniProt P41970 1-407).
T6 sequence: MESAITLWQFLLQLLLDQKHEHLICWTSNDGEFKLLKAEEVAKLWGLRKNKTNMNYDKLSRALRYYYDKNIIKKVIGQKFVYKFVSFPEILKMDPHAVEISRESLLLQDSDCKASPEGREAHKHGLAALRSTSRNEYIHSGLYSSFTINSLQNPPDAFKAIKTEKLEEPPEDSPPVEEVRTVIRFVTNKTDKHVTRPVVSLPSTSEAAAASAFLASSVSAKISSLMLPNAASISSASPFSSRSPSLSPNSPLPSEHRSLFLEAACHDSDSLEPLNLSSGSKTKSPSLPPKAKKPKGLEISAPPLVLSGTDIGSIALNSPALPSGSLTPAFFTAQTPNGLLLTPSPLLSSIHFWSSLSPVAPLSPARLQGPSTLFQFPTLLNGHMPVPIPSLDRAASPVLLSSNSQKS
Particulars: protein: recombinant; tags: N-terminal GST; dsDNA, one strand shown. The procedure, abridged:
as §1

In the next experiment the target is T7, FEV (Homo sapiens, UniProt Q99581 1-238).
T7 sequence: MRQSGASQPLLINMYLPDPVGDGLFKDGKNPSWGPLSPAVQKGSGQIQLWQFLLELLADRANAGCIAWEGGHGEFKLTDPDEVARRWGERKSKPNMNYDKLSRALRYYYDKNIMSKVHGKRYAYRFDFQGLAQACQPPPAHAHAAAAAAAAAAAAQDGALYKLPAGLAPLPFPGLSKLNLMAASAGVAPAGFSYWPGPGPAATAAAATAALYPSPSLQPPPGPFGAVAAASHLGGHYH
Particulars: protein: recombinant; tags: N-terminal GST; dsDNA, one strand shown. The method in brief: as §1

For a further experiment, the target named is ETV5 (Homo sapiens, UniProt P41161 1-510). Particulars: protein: recombinant; tags: N-terminal GST; dsDNA, one strand shown. The procedure, abridged:
as §1

For a further experiment, the target named is HSF1 (Homo sapiens, UniProt Q00613 1-529). Particulars: protein: recombinant; tags: N-terminal GST; chain copies: 3; dsDNA, one strand shown. The method in brief: as §1
Chain of HSF1 (Q00613 whole entry): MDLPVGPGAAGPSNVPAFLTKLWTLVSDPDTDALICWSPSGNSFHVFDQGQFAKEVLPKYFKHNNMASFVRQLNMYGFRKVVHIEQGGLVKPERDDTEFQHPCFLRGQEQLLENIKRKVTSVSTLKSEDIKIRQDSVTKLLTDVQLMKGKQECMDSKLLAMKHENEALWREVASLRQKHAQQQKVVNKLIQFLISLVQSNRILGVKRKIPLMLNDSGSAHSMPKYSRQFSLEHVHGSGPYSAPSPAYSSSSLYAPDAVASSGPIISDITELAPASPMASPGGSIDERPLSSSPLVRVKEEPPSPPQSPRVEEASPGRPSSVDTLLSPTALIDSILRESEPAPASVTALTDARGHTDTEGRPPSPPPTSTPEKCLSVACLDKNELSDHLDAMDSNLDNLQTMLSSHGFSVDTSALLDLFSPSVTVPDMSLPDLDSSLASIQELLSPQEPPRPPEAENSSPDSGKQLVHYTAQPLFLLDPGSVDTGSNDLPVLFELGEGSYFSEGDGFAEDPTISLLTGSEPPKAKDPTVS
In the next experiment the target is T8, SPIC (Homo sapiens, UniProt Q8N5J4 1-248).
T8 sequence: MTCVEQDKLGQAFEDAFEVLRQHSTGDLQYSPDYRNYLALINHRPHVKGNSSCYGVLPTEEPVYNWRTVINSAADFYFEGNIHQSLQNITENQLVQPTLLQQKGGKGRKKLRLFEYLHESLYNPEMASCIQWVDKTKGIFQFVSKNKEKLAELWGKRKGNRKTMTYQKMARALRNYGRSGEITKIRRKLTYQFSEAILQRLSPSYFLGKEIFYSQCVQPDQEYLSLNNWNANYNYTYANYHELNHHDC
Particulars: protein: recombinant; tags: N-terminal GST; dsDNA, one strand shown. The method in brief:
as §1

A further experiment concerns the target ELF4 (Homo sapiens, UniProt Q99607 1-663). Particulars: protein: recombinant; tags: N-terminal GST; dsDNA, one strand shown. The method in brief:
as §1

For the next experiment, the target named is T9, ELK4 (Homo sapiens, UniProt P28324-2 1-405).
T9 sequence: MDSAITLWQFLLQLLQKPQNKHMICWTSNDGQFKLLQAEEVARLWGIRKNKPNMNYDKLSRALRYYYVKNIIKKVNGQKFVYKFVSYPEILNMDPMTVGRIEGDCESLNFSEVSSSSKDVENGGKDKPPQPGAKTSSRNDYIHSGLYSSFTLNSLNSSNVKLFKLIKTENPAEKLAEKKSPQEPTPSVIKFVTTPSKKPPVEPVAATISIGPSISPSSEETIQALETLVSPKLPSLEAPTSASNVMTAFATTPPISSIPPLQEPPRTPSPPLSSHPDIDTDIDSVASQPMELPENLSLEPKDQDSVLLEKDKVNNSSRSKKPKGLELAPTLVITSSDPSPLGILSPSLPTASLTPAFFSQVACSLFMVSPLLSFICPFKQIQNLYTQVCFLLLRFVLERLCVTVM
The following applies: protein: recombinant; tags: N-terminal GST; dsDNA, one strand shown. The procedure, abridged:
as §1

The next experiment addresses T10, ETV2 (Homo sapiens, UniProt O00321 1-342).
T10 sequence: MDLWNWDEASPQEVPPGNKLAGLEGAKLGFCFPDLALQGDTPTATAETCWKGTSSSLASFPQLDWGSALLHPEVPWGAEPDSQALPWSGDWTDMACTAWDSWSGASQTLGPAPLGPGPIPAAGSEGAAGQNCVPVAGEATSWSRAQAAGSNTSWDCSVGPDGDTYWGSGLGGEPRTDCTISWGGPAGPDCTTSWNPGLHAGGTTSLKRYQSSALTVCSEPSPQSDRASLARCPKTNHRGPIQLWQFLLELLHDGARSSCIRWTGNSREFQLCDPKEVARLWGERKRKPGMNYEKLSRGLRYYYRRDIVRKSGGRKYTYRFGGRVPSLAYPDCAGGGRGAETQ
The following applies: protein: recombinant; tags: N-terminal GST; dsDNA, one strand shown. The procedure, abridged: as §1

The target of a further experiment is T11, ELF3 (Homo sapiens, UniProt P78545 1-371).
T11 sequence: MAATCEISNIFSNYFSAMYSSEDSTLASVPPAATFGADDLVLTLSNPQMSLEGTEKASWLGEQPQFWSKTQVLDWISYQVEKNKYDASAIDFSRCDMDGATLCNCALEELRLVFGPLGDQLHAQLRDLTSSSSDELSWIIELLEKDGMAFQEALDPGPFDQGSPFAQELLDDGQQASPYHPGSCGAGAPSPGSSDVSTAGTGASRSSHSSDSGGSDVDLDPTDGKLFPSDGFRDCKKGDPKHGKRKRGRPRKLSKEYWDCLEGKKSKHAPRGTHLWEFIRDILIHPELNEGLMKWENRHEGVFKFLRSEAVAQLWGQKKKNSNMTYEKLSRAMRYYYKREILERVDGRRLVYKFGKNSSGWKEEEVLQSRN
Particulars: protein: recombinant; tags: N-terminal GST; dsDNA, one strand shown. The method in brief: as §1

For the next experiment, the target named is CRX (Homo sapiens, UniProt O43186 1-299). The following applies: protein: recombinant; tags: N-terminal GST; dsDNA, one strand shown. The method in brief: as §1
Chain of CRX (O43186 whole entry): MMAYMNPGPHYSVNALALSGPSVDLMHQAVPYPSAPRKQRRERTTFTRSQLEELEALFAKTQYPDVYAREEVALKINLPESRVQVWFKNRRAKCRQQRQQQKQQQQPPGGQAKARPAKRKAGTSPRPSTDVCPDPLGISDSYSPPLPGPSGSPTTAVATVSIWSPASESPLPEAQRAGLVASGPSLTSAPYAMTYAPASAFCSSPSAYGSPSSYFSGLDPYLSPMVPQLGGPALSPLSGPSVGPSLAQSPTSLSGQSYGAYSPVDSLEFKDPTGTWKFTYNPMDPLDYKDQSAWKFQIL
For a further experiment, the target named is ETV1 (Homo sapiens, UniProt P50549 1-477). The following applies: protein: recombinant; tags: N-terminal GST; dsDNA, one strand shown. The procedure, abridged:
as §1

Chain of ETV1 (P50549 whole entry): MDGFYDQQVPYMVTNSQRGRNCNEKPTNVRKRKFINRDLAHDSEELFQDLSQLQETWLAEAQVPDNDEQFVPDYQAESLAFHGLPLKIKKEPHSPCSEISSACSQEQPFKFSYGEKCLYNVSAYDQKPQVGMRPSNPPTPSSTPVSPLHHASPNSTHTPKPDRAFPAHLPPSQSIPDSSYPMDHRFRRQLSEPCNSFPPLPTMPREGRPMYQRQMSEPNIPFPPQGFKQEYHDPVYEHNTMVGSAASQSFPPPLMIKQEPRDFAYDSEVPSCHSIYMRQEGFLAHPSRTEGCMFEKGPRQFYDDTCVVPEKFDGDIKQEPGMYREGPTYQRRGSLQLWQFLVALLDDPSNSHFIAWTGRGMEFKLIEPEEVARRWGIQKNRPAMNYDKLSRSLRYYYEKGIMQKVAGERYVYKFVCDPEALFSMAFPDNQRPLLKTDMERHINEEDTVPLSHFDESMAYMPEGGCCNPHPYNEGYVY
Chain of ETV5 (P41161 whole entry): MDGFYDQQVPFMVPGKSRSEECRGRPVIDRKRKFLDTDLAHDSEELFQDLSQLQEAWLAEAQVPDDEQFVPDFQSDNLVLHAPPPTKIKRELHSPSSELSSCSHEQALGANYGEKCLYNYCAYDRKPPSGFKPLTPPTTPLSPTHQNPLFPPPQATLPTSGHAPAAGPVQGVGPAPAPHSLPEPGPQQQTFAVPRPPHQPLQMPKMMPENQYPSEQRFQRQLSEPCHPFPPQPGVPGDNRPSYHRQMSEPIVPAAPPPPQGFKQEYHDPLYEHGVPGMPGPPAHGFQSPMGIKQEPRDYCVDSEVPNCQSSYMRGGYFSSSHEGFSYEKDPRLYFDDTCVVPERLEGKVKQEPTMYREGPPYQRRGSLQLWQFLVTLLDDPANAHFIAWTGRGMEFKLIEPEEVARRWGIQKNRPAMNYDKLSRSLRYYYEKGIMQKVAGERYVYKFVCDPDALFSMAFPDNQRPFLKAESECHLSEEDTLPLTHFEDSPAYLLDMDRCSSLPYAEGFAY
Chain of ELF4 (Q99607 whole entry): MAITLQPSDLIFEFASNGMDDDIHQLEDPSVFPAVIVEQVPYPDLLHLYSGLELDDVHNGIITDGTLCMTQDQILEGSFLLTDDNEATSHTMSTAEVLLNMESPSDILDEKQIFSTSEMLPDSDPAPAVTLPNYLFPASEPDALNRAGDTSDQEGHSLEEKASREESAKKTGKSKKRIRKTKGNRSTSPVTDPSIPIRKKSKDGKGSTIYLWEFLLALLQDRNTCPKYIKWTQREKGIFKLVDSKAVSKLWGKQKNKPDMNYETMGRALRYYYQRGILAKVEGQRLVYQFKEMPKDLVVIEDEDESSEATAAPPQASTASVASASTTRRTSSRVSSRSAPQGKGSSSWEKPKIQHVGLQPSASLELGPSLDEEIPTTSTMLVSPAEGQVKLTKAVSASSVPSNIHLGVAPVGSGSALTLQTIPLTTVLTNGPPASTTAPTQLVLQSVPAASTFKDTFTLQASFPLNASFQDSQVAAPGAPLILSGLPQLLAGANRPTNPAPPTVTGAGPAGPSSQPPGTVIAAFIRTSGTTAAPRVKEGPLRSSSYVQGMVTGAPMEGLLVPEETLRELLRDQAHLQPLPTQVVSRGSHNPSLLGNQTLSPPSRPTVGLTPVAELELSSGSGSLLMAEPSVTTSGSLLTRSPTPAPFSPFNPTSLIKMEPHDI

Consider TTATTC, for which the binding signal in the experiment with FLI1 is 1.48 fold enrichment (6-mer frequency, TF over GST control); with ELK1, 1.41 fold enrichment (6-mer frequency, TF over GST control); with GABPA it was 1.38 fold enrichment (6-mer frequency, TF over GST control); in the experiment with ERG it was 1.34 fold enrichment (6-mer frequency, TF over GST control); with ELF1, 1.3 fold enrichment (6-mer frequency, TF over GST control); with EHF, 1.29 fold enrichment (6-mer frequency, TF over GST control). The binding signal in the experiment with SPI1 was 1.33 fold enrichment (6-mer frequency, TF over GST control); with SPIB, 1.39 fold enrichment (6-mer frequency, TF over GST control); with ELK3, 1.45 fold enrichment (6-mer frequency, TF over GST control); with FEV, 1.39 fold enrichment (6-mer frequency, TF over GST control); with ETV5, 1.33 fold enrichment (6-mer frequency, TF over GST control); with HSF1, 2.13 fold enrichment (6-mer frequency, TF over GST control). Moreover, the binding signal was 1.45 fold enrichment (6-mer frequency, TF over GST control) with SPIC; 1.41 fold enrichment (6-mer frequency, TF over GST control) with ELF4; 1.31 fold enrichment (6-mer frequency, TF over GST control) in the experiment with ELK4; 1.54 fold enrichment (6-mer frequency, TF over GST control) with ETV2; 1.24 fold enrichment (6-mer frequency, TF over GST control) with ELF3; 2.37 fold enrichment (6-mer frequency, TF over GST control) in the experiment with CRX. Moreover, the binding signal in the experiment with ETV1 is 1.36 fold enrichment (6-mer frequency, TF over GST control).
